HT1080 IDH1KD tx – kills HT-1080 cells with IDH1 knockdown; HT-1080 IDH1 knockdown viability, ATP luminescence, 48 h; Potency, µM (highest dose often 46.1 µM), without a hit: at the highest dose activity, negative = toxicity, most hits filed as cytotoxic; 360,000 tested, 2% active; AID 686971;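 further: potency means the concentration at half of the fitted maximal effect; 0% = DMSO wells and -100% = cell-free medium wells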
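In this qHTS, HT-1080 cells depleted of IDH1 are exposed for 48 h at 37 °C to compound titrations. Toxicity is scored from CellTiter-Glo luminescence, with DMSO as full viability and medium alone as none.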
DT40 TDP1 CPT – DT40-hTDP1 cell growth loss with CPT. chicken DT40 Tdp1-/-;hTDP1 cells + 20 nM CPT, ATP luminescence, 48 h. AID 686979. 420,000 tested, 12% active. Potency, µM (highest dose often 46.2 µM), inactives show top-dose activity change, negative = growth inhibition, usual class: inhibitors; further: potency means the concentration at half of the fitted maximal effect; nearly all actives have a fitted effect of over 55% in size
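Chicken DT40 Tdp1-/- cells complemented with human TDP1, 400 cells/well, exposed to compounds plus 20 nM camptothecin for at least 48 h at 37 C; viability read as ATP content by CellTiter-Glo luminescence.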
IL-1B inflam inh – inhibitors of inflammasome signaling (IL-1 beta secretion); THP-1 LPS/ATP IL-1B secretion, AlphaLISA, 16 h; active compounds read low; activity change, % at 57.5 µM; 360,000 tested, 4.7% active; AID 743279; in the data active means activity change below about -50%; inconclusive means mostly about -30% to -49%
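THP-1 cells pretreated 1 hr with compounds (up to 57.5 uM final), then stimulated with LPS (250 ng/mL final) plus ATP (1.25 mM final); secreted IL-1B measured by AlphaLISA after 16 hr, decreased signal indicating inhibition.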
HT1080-NT tox – kills 2HG-producing HT-1080-NT fibrosarcoma cells | HT-1080-NT fibrosarcoma viability, CellTiter-Glo ATP luminescence, 48 h | Potency, µM (series often up to 46.1 µM), inactives show at the top dose activity, negative = less viability, actives largely listed as cytotoxic | 360,000 tested, 1.6% active;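 further: NT is the 2HG producing partner of a matched IDH1 knockdown line; potency means the concentration at half of the fitted maximal effect; 0% = DMSO-treated cells and -100% = media-only wells without cells; nearly all actives have a fitted effect of over 55% in size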
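HT-1080-NT; 750 cells/well; 5% FBS RPMI; 48 h compound, 37 degrees C; CellTiter-Glo luminescence; curve fitting and curve-class assignment.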
TDP1 cell noCPT – qHTS for Inhibitors of human tyrosyl-DNA phosphodiesterase 1 (TDP1): qHTS in cells in absence of CPT | DT40 Tdp1-/- hTDP1 cells, no CPT, ATP luminescence, 48 h | 420,000 tested, 15% active | Potency, µM (series often up to 46.2 µM), for inactives: at the top dose activity change, negative = growth inhibition, most hits filed as inhibitors | AID 686978, 2013; further: potency means the concentration at half of the fitted maximal effect; nearly all actives have a fitted effect of over 55% in size
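DT40 Tdp1-/-;hTDP1 cells, no CPT (DMSO vehicle only), 400 cells/well; compounds pin-transferred; ≥48 hr, 37 °C; CellTiter-Glo 30 min RT dark, luminescence read.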
ELG1 DNA repair – blocks ELG1-dependent DNA repair in HEK293T cells; HEK293T ELG1-luciferase reporter, luminescence, 16 h; DNA damage induced by 5-fluorouridine; AID 504467; 330,000 tested, 2.3% active; Potency, µM (top dose mostly 46.1 µM), for inactives: at the highest dose activity change, negative = inhibition, most hits filed as inhibitors; further: potency means the concentration at half of the fitted maximal effect; nearly all actives have a fitted effect of over 55% in size
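Step one: seed 2,000 cells per well. Step two: pin-transfer compound or DMSO alongside 5-fluorouridine. Step three: incubate 16 hr, 37 °C, 5% CO2. Step four: add ONE-Glo, wait 30 min, read luminescence.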
Starred values were filed as active, the others as inactive; ? = inconclusive; . = no result given; [ ] = remark or other dose. An excerpt weighted towards active compounds, which were near 19% of everything screened. Unless noted, the call rests on the fitted dose curve; in most records, active means well fitted curve in the direction sought with a large enough effect; inconclusive means small, poorly fitted or top-dose-only effect, or another doubt; inactive means no such curve, though single readings can be large; an effect the other way counts as inactive or inconclusive. Unless noted, on the % scale 0 is the no-effect control and ±100 the full control effect.

SMILES	HT1080 IDH1KD tx	DT40 TDP1 CPT	IL-1B inflam inh	HT1080-NT tox	TDP1 cell noCPT	ELG1 DNA repair
COc1ccc(CCNC(=O)c2nc(-c3cccs3)no2)cc1OC	?	?	15.9	?	?	9.2µM*
COc1cccc(NC(=O)C(Cc2ccccc2)NS(=O)(=O)c2ccc3c(c2)oc(=O)n3C)c1 (centres undefined)	.	-8.4%	.	.	-20.8%	.
Cc1ccc(CNC(=O)CCCCCn2c(=O)[nH]c3ccccc3c2=O)cc1	.	0.651µM*	.	.	0.82µM*	.
O=C1C(NS(=O)(=O)c2cccs2)=C(N2CCOCC2)C(=O)c2ccccc21	?	?	10.3	?	?	-5.5%
CC(=O)N1CCC2(CC1)CN(Cc1ccccc1)C2	.	6.5%	.	.	-1.3%	.
Cc1cc(C)cc(OCCCOc2cccc3cccnc23)c1	?	29.1µM*	0.0	?	16.4µM*	-10.1%
CSc1nnc(NC(=O)c2nc(S(=O)(=O)Cc3cccc(C)c3)ncc2Cl)s1	20.6µM*	8.2µM*	-101.6*	?	8.2µM*	-48.5%
O=C(c1cccc(F)c1)N1CCC2(CC1)CCN(c1ncccn1)CC2	.	?	.	.	18.4µM*	.
Cc1nnc(NC(=O)c2nc(S(=O)(=O)Cc3ccccc3C)ncc2Cl)s1	?	14.6µM*	-94.0*	18.4µM*	11.6µM*	20.6µM*
Cc1ccc2oc(C(=O)NC3CCS(=O)(=O)C3)cc(=O)c2c1 (centres undefined)	0.0%	4.2%	0.0	2.1%	22.0%	9.9%
COc1ccc(OCC(O)Cn2c(=N)n(CCN3CCCCC3)c3ccccc32)cc1 (centres undefined)	?	13µM*	-57.5*	18.4µM*	18.4µM*	?
CCN1C(=O)c2ccccc2S(=O)c2ccc(C(=O)NCc3ccccc3OC)cc21 (centres undefined)	.	?	.	.	23.1µM*	.
COC(=O)c1ccccc1C(=O)N1CCc2c(cnc(C)c2CNC(=O)c2ccccc2F)C1	.	-4.7%[9.04 µM]	.	.	-5.9%	.
CCOC(=O)CN1C(=O)CSc2ccc(S(=O)(=O)N3CCOCC3)cc21	10.2%	0.7%	-6.8	6.8%	12.7%	5.9%
Cc1cc(O)ccc1N/C=C/c1onc(C)c1[N+](=O)[O-]	?	-13.6%	?	16.4µM*	-22.4%	?
Cc1cccc(OCC(=O)Nc2cc(C)on2)c1	19.7%	3.0%	12.2	25.2%	17.7%	?
ClCCn1c(CCl)nc2ccc(Cl)cc21	-0.5%	?	19.7	-12.9%	16.4µM*	.
O=C(CC1C(=O)NCCN1Cc1cccc(C(F)(F)F)c1)NCCc1cnccn1 (centres undefined)	0.4%	-15.2%	3.0	1.1%	-4.2%	1.0%
CCCC(c1nnnn1Cc1ccc(OC)cc1)N1CCC(C(N)=O)CC1 (centres undefined)	6.8%	-3.5%	-9.1	11.3%	4.0%	-9.0%
Cn1ncn2c(=O)c3c(nc12)-c1ccccc1CC31CCCC1	-3.5%	?	62.7	0.5%	?	-21.5%
